Reference: PubChem BioAssay (NCATS)
Results filed as inconclusive are left out. Where a call stands in place of a potency, no number is given. A number with no mark means an inactive call. Active and inactive are the calls of the source. Calls follow the shape of the dose curve; as a rule, active = well fitted curve in the direction sought with a large enough effect; inconclusive = small, poorly fitted or top-dose-only effect, or another doubt; inactive = no such curve, though single readings can be large; an effect the other way counts as inactive or inconclusive.

How the values were obtained:
[1] = target: Cellular tumor antigen p53 (Homo sapiens) (UniProt P04637); assay: Primary qHTS for small molecule compounds that upregulate eGFP-tagged delta133p53alpha (in N-terminal) cells. (AID 2060322); details: NCI-H358 eGFP-delta133p53alpha fluorescence, 24 h; activation: stronger effect = higher value; also: nearly all actives have a fitted effect of over 75% in size; also: potency is read from the fitted curve at half-maximal effect; as to activation: series mostly up to about 56 µM
Procedure, shortened: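 NCI-H358 cells pre-induced 24 h with 10 ng/ml doxycycline to express N-terminal eGFP-delta133p53alpha, then dosed 24 h at 37C without doxycycline; fixed, Hoechst-stained, GFP intensity by laser scanning cytometry, normalized to DMSO (0%) and 57.5 uM 5-azacytidine (100%).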

[2] = target: Aldehyde dehydrogenase, mitochondrial (Homo sapiens) (UniProt P05091); assay: qHTS for Inhibitors of the Aldehyde Dehydrogenase Family (ALDH2) Primary screen (AID 2061308); also: nearly all actives have a fitted effect of over 55% in size
[3] = target: Retinaldehyde dehydrogenase 3 (Homo sapiens) (UniProt P47895); assay: qHTS for Inhibitors of the Aldehyde Dehydrogenase Family (ALDH1A3) Primary screen (AID 2061315)

Cellular tumor antigen p53 (Homo sapiens), sequence (P04637 whole entry, looked up): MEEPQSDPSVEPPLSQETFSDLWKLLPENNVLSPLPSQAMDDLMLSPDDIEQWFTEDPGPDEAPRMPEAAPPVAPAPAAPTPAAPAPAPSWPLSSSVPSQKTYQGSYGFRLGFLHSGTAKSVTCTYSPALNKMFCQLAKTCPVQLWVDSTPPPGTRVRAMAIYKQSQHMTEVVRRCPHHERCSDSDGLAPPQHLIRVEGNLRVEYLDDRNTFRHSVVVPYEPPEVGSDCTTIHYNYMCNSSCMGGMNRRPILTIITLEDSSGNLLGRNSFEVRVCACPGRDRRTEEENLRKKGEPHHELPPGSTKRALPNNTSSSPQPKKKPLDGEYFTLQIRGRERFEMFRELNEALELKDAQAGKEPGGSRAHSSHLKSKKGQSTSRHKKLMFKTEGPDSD

SMILES | activation [1] [%] | Potency [2] | Potency [3] | Potency [1] | activity change, negative = inhibition [2] | activity change, negative = inhibition [3]
COc1cc(O)cc2c1C(=O)OC(C)C2 (configuration not stated) | -13 | inactive | inactive |  |  | 
CC1(C)CC2C(C1)C(C)(O)C13CC1(COC3=O)C2O (configuration not stated) | 8.93 | inactive | inactive |  |  | 
COc1ccc(/C=C/C(=O)O[C@@H]2[C@@H](O)[C@H](C)O[C@@H](O[C@H]3[C@@H]4C=CO[C@@H](O[C@H]5O[C@@H](CO)[C@H](O)[C@@H](O)[C@@H]5O)[C@@H]4[C@@]4(CO)O[C@@H]34)[C@@H]2OC(C)=O)cc1 | -12.5 | inactive | inactive |  |  | 
CC(=O)OC[C@@]12C(=O)C[C@@H](C)[C@]3(C[C@@H](c4ccoc4)OC3=O)[C@H]1CC[C@H](OC(C)=O)[C@]21CO1 | 27.5 | inactive | inactive |  |  | 
C=C[C@H]1[C@H](O[C@@H]2O[C@H](CO[C@@H]3OC[C@](O)(CO)[C@H]3O)[C@@H](O)[C@H](O)[C@H]2O)OC=C2C(=O)OCC[C@H]21 | 5.36 | inactive | inactive |  |  | 
C/C=C(\C)C1C(C)=CC2CCC(OS(=O)(=O)O)C(C)C2C1/C=C/C=C/C(=O)O (configuration not stated) | 0.893 | inactive | inactive |  |  | 
CNC12CC3C[C@@](C)(C1)C[C@](C)(C3)C2 | -6.33 | inactive | inactive |  |  | 
COC(=O)C1=CO[C@@H](O[C@@H]2O[C@H](CO)[C@@H](O)[C@H](O)[C@H]2O)[C@H]2[C@@H]1C=C[C@]21C=C([C@H](C)OC(=O)/C=C/c2ccc(O)cc2)C(=O)O1 |  | inactive | inactive | 2.51 µM (active) |  | 
CC(C)C(NC(=O)c1ccc(O)cc1)C(=O)N1CCCC1C(=O)Nc1c(O)cccc1C(=O)O (configuration not stated) | -0.763 | inactive | inactive |  |  | 
CC1CCC2(NC1)OC1CC3C4CC=C5CC(O[C@@H]6O[C@H](CO)[C@@H](O[C@@H]7O[C@@H](C)[C@H](O)[C@@H](O)[C@H]7O)[C@H](O)[C@H]6O[C@@H]6O[C@@H](C)[C@H](O)[C@@H](O)[C@H]6O)CCC5(C)C4CCC3(C)C1C2C (some centres not stated) | 16.8 | inactive | inactive |  |  | 
COc1ccc(/C=C/C(=O)O[C@@H]2[C@@H](OC(C)=O)[C@@H](OC(C)=O)[C@H](O[C@H]3[C@@H]4C=CO[C@@H](O[C@@H]5O[C@H](CO)[C@@H](O)[C@H](O)[C@H]5O)[C@@H]4[C@@]4(CO)O[C@@H]34)O[C@H]2C)cc1O | -16 | inactive | inactive |  |  | 
COCCN(C)Cc1ccc2nc3sc(C(=O)N(C)C4CCCCC4)cn3c2c1 | 15.7 | inactive | inactive |  |  | 
O=C(Nc1ccc(Cl)cc1)C1CCCN(C(=O)c2cccc(-c3ccco3)c2)C1 (configuration not stated) | -4.77 | inactive | inactive |  |  | 
C[C@@H]1O[C@@H](O[C@@H]2[C@@H](O)[C@H](O[C@H]3[C@H](O[C@H]4CC[C@@]5(C)C(CC[C@]6(C)C5CC=C5[C@@H]7CC(C)(C)CC[C@]7(C(=O)O[C@@H]7O[C@H](CO)[C@@H](O)[C@H](O)[C@H]7O[C@@H]7O[C@@H](C)[C@H](O[C@@H]8O[C@@H](C)[C@H](O)[C@@H](O)[C@H]8O)[C@@H](O)[C@H]7O)CC[C@]56C)[C@@]4(C)CO)O[C@H](C(=O)O)[C@@H](O)[C@@H]3O)O[C@H](CO)[C@H]2O)[C@H](O)[C@H](O)[C@H]1O (some centres not stated) | -9.16 |  |  |  | 7.29% [at 11.2 µM] | -3.36% [at 11.2 µM]
Cc1ccc(C(=O)N2CCN(c3ccc([N+](=O)[O-])cc3)CC2)cc1Cl | 1.91 | inactive | inactive |  |  | 
CC(O)/C=C/C1(O)C(C)C(O[C@@H]2O[C@H](CO)[C@@H](O)[C@H](O)[C@H]2O)C(O)CC1(C)C (some centres not stated) | -10.7 | inactive | inactive |  |  | 
COCC1OC(OC(C)(C)C2CCC3(C)C=C(C4CCC5C4(C)CC(O)C4OC(C(C)(C)OC6OC(CO)C(O)C(O)C6NC(C)=O)CCC45C)CCC3O2)C(NC(C)=O)C(O)C1O (configuration not stated) | -16.8 | inactive | inactive |  |  | 
CC(=O)O[C@H]1CC[C@H](C)[C@@]2(C)[C@H](OC(C)=O)c3c(C)coc3C(=O)[C@H]12 | -3.82 | inactive | inactive |  |  | 
C[C@@H]1C[C@H]2[C@@H]3CCC4=CC(=O)C=C[C@]4(C)[C@@]3(F)[C@@H](O)C[C@]2(C)[C@@]1(O)C(=O)COP(=O)(O)O | -5.67 | inactive | inactive |  |  | 
